Each structure is given as a SMILES string. Records with an inconclusive call do not appear. Values without a mark were called inactive. Active and inactive are the calls of the source. Calls come from the whole dose curve; as a rule, active = well fitted curve in the direction sought with a large enough effect; inconclusive = small, poorly fitted or top-dose-only effect, or another doubt; inactive = no such curve, though single readings can be large; an effect the other way counts as inactive or inconclusive. *1 amine or outer side, *2 acyl side, *3 side chain or, on linkers, in order; H or OH if unused. Where a SMILES comes first, the peptide text is derived from it. [ ]: non-standard residue; d: D form. X13 = O=C(C(CC(O)CO)O[*:1])[*:2]; NMeV = CN[CH](C(=O)O)C(C)C; NMeA = CN[CH](C)C(=O)O; βAla = NCCC(=O)O

For experiment [1], the system named is CRL-7250. Description: Cytotoxic Profiling of Annotated Libraries Using Quantitative High-Throughput Screening (AID 1296008). For max response: % is set by controls: 0 for no effect and ±100 for the full control effect. Note: nearly all actives have a fitted effect of over 60% in size. Note: potency is the fitted concentration of half-maximal effect. Particulars: Five cell lines viability, CellTiter-Glo ATP luminescence, 48-72 h; max response: stronger effect = lower value. The procedure, abridged:
(§1)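 Cytotoxicity was measured as CellTiter-Glo ATP luminescence, read after 10 min at room temperature. Compound treatment of the cells lasted 48 or 72 hr at 37 degrees Celsius in a qHTS format.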

Experiment [2] has as its system HEK293. The experiment is described as above. Particulars: Five cell lines viability, CellTiter-Glo ATP luminescence, 48-72 h; max response: stronger effect = lower value. Put shortly: as §1
For experiment [3], the system named is HaCat. Described as above. To be noted: Five cell lines viability, CellTiter-Glo ATP luminescence, 48-72 h; max response: stronger effect = lower value. The procedure, abridged:
as §1
For orientation: Cellular ATP, detected with luciferase, serves as a proxy for viable cell number.

Experiment [4] has as its system KB-3-1. The experiment is described as above. Particulars: Five cell lines viability, CellTiter-Glo ATP luminescence, 48-72 h; max response: stronger effect = lower value. The procedure, abridged:
as §1

Experiment [5] relates to NIH3T3. Described as above. To be noted: Five cell lines viability, CellTiter-Glo ATP luminescence, 48-72 h; max response: stronger effect = lower value. Put shortly: as §1
The test system of experiment [6] is HACAT. Description: qHTS assay to identify novel small-molecules to repurpose for Merkel cell carcinoma treatment (AID 1296009). Note: nearly all actives have a fitted effect of over 60% in size. Particulars: MCC and control cell lines, CellTiter-Glo viability, 72 h; at 44.8 µM (top of the series) unless noted. Put shortly:
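After compound transfer in DMSO, plates were kept 72 hr at 37 degree celsius. Luminescent ATP signal from CellTiter-Glo served as viability measure, normalized against DMSO and no-cell controls.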
On the technique in general: In qHTS, concentration-response curves come from the screen itself.

Experiment [7] concerns C33A. As to the kind of experiment: Primary qHTS to identify gynecologic anti-cancer compounds using libraries of approved drugs and bioactive compounds (AID 1345084). Note: % is set by controls: 0 for no effect and ±100 for the full control effect; nearly all actives have a fitted effect of over 55% in size. To be noted: Gynecologic cancer cell panel viability, ATPlite luminescence, 48 h; series mostly up to 57.5 µM. The procedure, abridged: (§2)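 Cells, 1,000 per well, were allowed to settle for 16 h at 37 C before compound addition. Five concentrations were tested for 48 h, and viability was read by ATPlite luminescence after 15 min at room temperature.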

The subject of experiment [8] is CAOV3. The experiment is described as above. To be noted: Gynecologic cancer cell panel viability, ATPlite luminescence, 48 h; series mostly up to 57.5 µM. Put shortly: as §2
The test system of experiment [9] is CASKI. Described as above. To be noted: Gynecologic cancer cell panel viability, ATPlite luminescence, 48 h; series mostly up to 57.5 µM. Put shortly:
as §2

Experiment [10] relates to Es-2. The description is as above. To be noted: Gynecologic cancer cell panel viability, ATPlite luminescence, 48 h; series mostly up to 57.5 µM. Put shortly: as §2
Experiment [11] has as its system HeLa. The experiment is described as above. Particulars: Gynecologic cancer cell panel viability, ATPlite luminescence, 48 h; series mostly up to 57.5 µM. Put shortly:
as §2

Experiment [12] has as its system Hek293T. Described as above. Particulars: Gynecologic cancer cell panel viability, ATPlite luminescence, 48 h, control line for the selectivity index; series mostly up to 57.5 µM. The procedure, abridged:
as §2

In experiment [13] the test system is JEG-3. Described as above. Particulars: Gynecologic cancer cell panel viability, ATPlite luminescence, 48 h; series mostly up to 57.5 µM. The procedure, abridged: as §2
In experiment [14] the test system is OV90. The description is as above. Particulars: Gynecologic cancer cell panel viability, ATPlite luminescence, 48 h; series mostly up to 57.5 µM. Put shortly: as §2

Take `C/C=C(\C)C(=O)O[C@H]1C=CC(=O)O[C@H]1/C=C/[C@H](O)[C@@H](C)O`: the max response is 4.14% in experiment [1], -103% in experiment [2] and -1.43% in experiment [5]. Besides, the compound was called inactive in experiment [3], in experiment [4], in experiment [6] and in experiment [9]. Moreover, the Potency result in experiment [7], in experiment [8], in experiment [10], in experiment [11], in experiment [12] and in [13] was “inactive” in each case. For the same compound, the Potency result in experiment [14] was “inactive”.

For the compound `OC[C@H]1O[C@@H](Oc2cc(O)cc(-c3cc4ccc(O[C@@H]5O[C@H](CO)[C@@H](O)[C@H](O)[C@H]5O)cc4o3)c2)[C@H](O)[C@@H](O)[C@@H]1O`, the max response in experiment [1] is -9.86%; in [2], -2.42%; in experiment [4], 0.0792%; in experiment [5] it was -3.34%. Besides, the compound was classed as inactive in [3] and in experiment [9]. For the same compound, the outcome in experiment [6] was “inactive [at 17.4 µM]”. Also, the Potency entry in experiment [7], in experiment [8], in [10], in experiment [11], in experiment [12] and in experiment [13] was “inactive” throughout. For the same compound, in experiment [14], the Potency result is “inactive”.

In the case of `CC(=O)/C=C/C1(O)C(C)CC(O[C@@H]2O[C@H](CO)[C@@H](O)[C@H](O)[C@H]2O)CC1(C)C` (stereo partly specified), the compound was called inactive in [1], in [3], in experiment [4] and in experiment [9]. Moreover, the figures for the max response in experiment [2] and in [5] were 1.81% and -2.62%, respectively. For the same compound, in experiment [6], the outcome was “inactive [at 17.4 µM]”. The Potency result in experiment [7], in [8], in experiment [10], in experiment [11], in [12] and in [13] was “inactive” in each case. The Potency result in [14] was “inactive”.

For the compound `Cc1cc(C(=O)N2Cc3cnn(C)c3Nc3ccccc32)ccc1CNC(=O)N1CCN(Cc2cc(O)cc(O)c2)CC1`, the result in experiment [1], in experiment [3], in experiment [4], in experiment [6] and in experiment [9] was inactive. The values for the max response in [2] and in [5] were -0.745% and -0.633%, respectively. The Potency entry in experiment [7], in [8], in [10], in [11], in experiment [12] and in experiment [13] was “inactive” each time. The Potency entry in experiment [14] was “inactive”.

On to `CC1=CC2=C(C)C(=O)[C@](C)(O)[C@H](O)C2=CO1`, for which the max response in [1] was -8.59%; in experiment [2] it was 3.6%; in experiment [4], 6.84%; in experiment [5], -3.34%. Also, the compound was called inactive in experiment [3], in experiment [6] and in experiment [9]. The Potency result in experiment [7], in experiment [8], in experiment [10], in experiment [11], in experiment [12] and in experiment [13] was “inactive” throughout. In addition, the Potency entry in [14] was “inactive”.

Consider `CC(=O)c1[nH]cc(CCC(=O)O)c1CC(=O)O`, for which the result in experiment [1], in experiment [3], in [4], in [6] and in experiment [9] was inactive. The max response in experiment [2] was -1.24%; in experiment [5], -3.85%. Further, the Potency entry in experiment [7], in experiment [8], in experiment [10], in experiment [11], in experiment [12] and in [13] was “inactive” each time. The Potency entry in experiment [14] is “inactive”.

Turning to `Cc1cccc(-c2nn3c(c2-c2ccnc4ccc(C(N)=O)cc24)CCC3)n1`, the max response is 1.85% in experiment [1], 3.73% in experiment [2] and -5.67% in experiment [5]. Also, the outcome in experiment [3], in [4], in [6] and in [9] was inactive. Further, the Potency entry in [7], in experiment [8], in [10], in [11], in [12] and in experiment [13] was “inactive” each time. In experiment [14], the Potency entry is “inactive”.

Take `C[C@H](/C=C/[C@@]1(O)[C@H](C)CC(=O)CC1(C)C)O[C@@H]1O[C@H](CO[C@@H]2OC[C@@H](O)[C@H](O)[C@H]2O)[C@@H](O)[C@H](O)[C@H]1O`: the call in experiment [1], in experiment [3], in experiment [4] and in experiment [9] was inactive. In addition, the max response in [2] is -7.74%; in experiment [5] it was -1.42%. In experiment [6], the outcome is “inactive [at 17.4 µM]”. Further, the Potency entry in [7], in [8], in [10], in [11], in experiment [12] and in experiment [13] was “inactive” in each case. Also, in [14], the Potency entry was “inactive”.

As for `O=C(/C=C/c1ccc(O)cc1)OCC1OC(O)C(OC2OC(CO)C(O)C(O)C2O)C(O)C1O` (stereo unspecified), the call in [1], in experiment [3] and in experiment [9] was inactive. For the same compound, the max response in experiment [2] is -3.95%; in experiment [4] it was 8.27%; in experiment [5], 3.74%. Further, the outcome in [6] was “inactive [at 17.4 µM]”. Also, the Potency result in experiment [7], in experiment [8], in [10], in [11], in [12] and in experiment [13] was “inactive” throughout. The Potency entry in experiment [14] is “inactive”.

As for `Oc1ccc2c(-c3c(-c4ccccn4)nn4c3CCC4)ccnc2c1`, the max response in experiment [1] was -1.66%; in experiment [2], -21.7%; in experiment [4], -4.91%. Also, the call in [3], in experiment [6] and in experiment [9] was inactive. Moreover, in experiment [5], the Potency was 13 µM (active). The Potency entry in experiment [7], in experiment [8], in experiment [10], in experiment [11], in experiment [12] and in experiment [13] was “inactive” each time. The Potency entry in experiment [14] was “inactive”.

With `CCCO[C@@H]1O[C@H](CO)[C@@H](O)[C@H](O)[C@H]1O[C@@H]1OC[C@@H](O)[C@H](O)[C@H]1O`, the max response in experiment [1] was 1.31%; in [2] it was -4.21%; in [4], 9.26%; in experiment [5] it was -1.11%. Also, the compound was classed as inactive in experiment [3], in experiment [6] and in [9]. The Potency entry in experiment [7], in experiment [8], in experiment [10], in experiment [11], in experiment [12] and in [13] was “inactive” throughout. Moreover, the Potency result in [14] was “inactive”.

As to `CCC(C)C1NC(=O)C2CCCN2C(=O)C(CC(O)CO)OC(=O)CCNC(=O)C(C)N(C)C(=O)C(C(C)C)N(C)C1=O` (stereo unspecified) (cyclo([X13]PI[NMeV][NMeA][βAla]); configuration not given here), the max response was -8.24% in [1], 2.6% in [2] and 9.21% in experiment [4]. In addition, the result in [3], in experiment [5] and in experiment [9] was inactive. Moreover, in [6], the outcome was “inactive [at 17.4 µM]”. Further, the Potency result in experiment [7], in experiment [8], in experiment [10], in experiment [11], in [12] and in [13] was “inactive” throughout. Besides, the Potency result in experiment [14] is “inactive”.

Regarding `COc1c2c(c(C)c3c1C(=O)OC3)OC1(C)CC(O)C34OC(OC)(CC(O)C3(C)C1C2)OC4(C)C` (stereo unspecified), the max response in experiment [1] was 0.784%; in experiment [2] it was -15.9%; in experiment [4], 4.03%; in experiment [5], 1.57%. Besides, the outcome in [3] and in experiment [9] was inactive. Besides, in [6], the outcome was “inactive [at 17.4 µM]”. For the same compound, the Potency result in experiment [7], in experiment [8], in experiment [10], in [11], in experiment [12] and in [13] was “inactive” in each case. Also, in experiment [14], the Potency result was “inactive”.

As to `CC1=C2CC(C)(C)CC2C(O)C2=C(C1)C(=O)OC2O` (stereo unspecified), the call in [1], in experiment [3], in [4], in experiment [6] and in experiment [9] was inactive. Also, the max response was 4.01% in experiment [2] and -6.57% in experiment [5]. In addition, the Potency result in experiment [7], in experiment [8], in experiment [10], in [11], in experiment [12] and in experiment [13] was “inactive” each time. Moreover, the Potency result in [14] was “inactive”.

For the origin of these results see PubChem BioAssay (NCATS).
